Source: PubChem
Only some compounds are listed: those with a hit (about 17% of all), similar ones and a draw of the others.
DT40 TDP1 CPT – qHTS for Inhibitors of human tyrosyl-DNA phosphodiesterase 1 (TDP1): qHTS in cells in presence of CPT. chicken DT40 Tdp1-/-;hTDP1 cells + 20 nM CPT, ATP luminescence, 48 h. Potency, µM (titrated, usually from 46.2 µM), without a hit: at the highest dose activity change, negative = growth inhibition, hits mostly inhibitors. actives 12% (n = 420,000); also: % is scaled to controls: 0 for no effect and ±100 for the full control effect; nearly all actives have a fitted effect of over 55% in size
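Chicken DT40 Tdp1-/- cells complemented with human TDP1, 400 cells/well, exposed to compounds plus 20 nM camptothecin for at least 48 h at 37 C; viability read as ATP content by CellTiter-Glo luminescence.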
S2 tox – Viability Counterscreen for Primary qHTS for Inhibitors of ATXN expression; actives 0.49% (n = 400,000); Potency, µM (series often up to 56.7 µM), actives largely listed as cytotoxic; S2 cells (HEK-293 line with an ATXN2-luciferase reporter) viability, CellTiter-Fluor protease fluorescence, 24 h; also: nearly all actives have a fitted effect of over 40% in size
TGFb inhibitor – qHTS for Inhibitors of TGF-b | Potency, µM (doses to about 46.1 µM), for the others: at the highest dose activity, negative = inhibition, usual class: inhibitors | HepG2 CAGA-GFP TGF-b/SMAD3 reporter, GFP fluorescence, 18 h; TGF-beta stimulated, 500 pg/mL final | actives 1.2% (n = 410,000); also: % is scaled to controls: 0 for no effect and ±100 for the full control effect; nearly all actives have a fitted effect of over 65% in size
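Inhibition of TGF-beta-driven CAGA-GFP reporter expression in HEPG2 cells is measured by cellular GFP fluorescence after 18 h stimulation with 500 pg/mL recombinant TGF-beta in 1% FBS medium at 37 degrees C.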
ATXN2 expr inh – Primary qHTS for Inhibitors of ATXN expression | HEK-293 ATXN2-luciferase reporter, luminescence, 24 h | Potency, µM (titrated, usually from 57 µM), inactives show at the highest dose activity change, negative = inhibition, actives largely listed as inhibitors | actives 0.72% (n = 360,000); also: % is scaled to controls: 0 for no effect and ±100 for the full control effect; nearly all actives have a fitted effect of over 55% in size
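qHTS (up to 57 uM final) was run with 24 h compound exposure of reporter cells at 37 °C. Each well was multiplexed: SteadyGlo luminescence measured ATXN2-luciferase expression after a fluorogenic Gly-Phe-AFC viability readout (25 uM final).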
DT40 TDP1 no CPT – qHTS for Inhibitors of human tyrosyl-DNA phosphodiesterase 1 (TDP1): qHTS in cells in absence of CPT | DT40 Tdp1-/- hTDP1 cells, no CPT, ATP luminescence, 48 h | Potency, µM (top dose mostly 46.2 µM), inactives show top-dose activity change, negative = growth inhibition, usual class: inhibitors | actives 15% (n = 420,000); also: % is scaled to controls: 0 for no effect and ±100 for the full control effect; nearly all actives have a fitted effect of over 55% in size
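Luminescent ATP content (CellTiter-Glo) served as the growth readout. Knockout chicken DT40 cells expressing human TDP1 were exposed to compounds without camptothecin for a minimum 48 hr at 37 °C.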
HepG2 tox – qHTS for Inhibitors of TGF-b: Cytotox Counterscreen | HepG2 CAGA-GFP viability, ATP luminescence, 18 h | Potency, µM (top dose mostly 46.1 µM), without a hit: at the top dose activity change, negative = cytotoxicity, most hits filed as cytotoxic | actives 0.76% (n = 410,000) | AID 588856, 2011
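CellTiter-Glo luminescence gave cytotoxicity after 18 hours at 37 degrees C. The cells were HepG2 CAGA-GFP in 1% FBS DMEM, stimulated with 500 pg/mL TGF-beta after compound addition. %Activity was normalised to no-cell wells (complete cell-killing) and DMSO (no toxicity), and curves were fitted and classified.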
Starred values were filed as active, the others as inactive; i = inactive; u = inconclusive; x = no result shown; ! = not active in a repeat; [ ] = remark or other dose. Calls follow the shape of the dose curve; as a rule, active = well fitted curve in the direction sought with a large enough effect; inconclusive = small, poorly fitted or top-dose-only effect, or another doubt; inactive = no such curve, though single readings can be large; an effect the other way counts as inactive or inconclusive. Potency is read from the fitted curve at half-maximal effect.

SMILES | DT40 TDP1 CPT | S2 tox | TGFb inhibitor | ATXN2 expr inh | DT40 TDP1 no CPT | HepG2 tox
C[C@@H]1CN([C@H](C)CO)C(=O)c2c(c3ccccc3n2C)-c2ccccc2CO[C@H]1CN(C)C(=O)Nc1ccccc1 | u | u | -11% | -38% | u | -16%
O=C1NC(=O)C(=Cc2ccc3nccnc3c2)S1 | x | x | x | 5%[25.6 µM] | x | x
COc1cc(SC)ccc1C(=O)Nc1ccc(Br)cn1 | u | i | 6% | x | 13µM* | 5%
O=C(Nc1ccc(Cc2ccncc2)cc1)c1ccc(S(=O)(=O)N2CCOCC2)cc1 | u | i | 5% | -19% | 18µM* | -28%
COc1cc2c(cc1OC)CN(C(=O)CSc1nc3[nH]ncc3c(=O)n1-c1ccccc1)CC2 | 2% | i | 5% | -21% | -23% | 9%
CCCCCNC(=O)N1CCC(CN(Cc2ccc(Cl)cc2)Cc2ccc([N+](=O)[O-])s2)C1 (configuration not stated) | x | x | x | 27µM* | x | x
COc1ccc2nc(NC(=O)c3ccc(NC(=O)C4CCCO4)cc3)sc2c1 (configuration not stated) | u | i | -11% | -3% | u | -30%
Cc1nn(Cc2c(Cl)cccc2Cl)c(C)c1NC(=O)c1sc2ccccc2c1Cl | 18µM* | i | -27% | -32% | 16µM* | 4%
CN(C)c1ccc(CNC(=O)c2sc3ncccc3c2-n2cccc2)cc1 | 16µM* | i | u | 13% | 21µM* | -2%
N#C/C(=C(/O)c1ccccc1F)c1nc2cc(C(F)(F)F)ccc2s1 | u | i | u | x | u | -56%
CCC(Oc1ccc(F)cc1)C(=O)Nc1nc(-c2ccc(F)cc2)ns1 (configuration not stated) | 18µM* | x | -22% | x | 10µM* | -52%
CCn1c(CN2CCN(C(c3ccccc3)c3ccccc3)CC2)nc2c1c(=O)n(C)c(=O)n2C | u | i | -3% | -18% | u | -14%
CCc1cc2c(=O)c(-c3ccc4c(c3)OCO4)coc2c(CN(C)C)c1O | 2.1µM* | i | -19% | x | 3.7µM* | 2%
Cc1nnc(SCC(=O)NCc2ccccc2F)c2nn(-c3ccc(Cl)cc3)c(C)c12 | 13µM* | x | u | x | 8.2µM* | 6%
COc1ccc(-c2csc(NC(=O)c3ccc(C(C)(C)C)cc3)c2C(=O)O)cc1 | 3.7µM* | i | u | 37% | 3.3µM* | -52%
O=C(O)CNC(=O)CC1S/C(=N/N=C/c2ccccc2O)NC1=O (configuration not stated) | 21µM* | i | 10% | x | 16µM* | -20%
CCCCNc1nc2ccccc2c2nc(-c3ccccc3)nn12 | u | i | u | 2% | 21µM* | -37%
COc1ccc(N(Cc2cccs2)C(=O)COc2cccc(C)c2C)cc1 | u | x | u | x | 18µM* | -16%
CNC(=O)C1CCC(Cn2c(=O)c3sccc3n(Cc3ccccc3)c2=O)CC1 (configuration not stated) | u | i | 3% | 15% | u | 0%
Cc1cc(C)c(NC(=O)CSc2nc3ccccc3nc2N2CCCCC2)c(C)c1 | 7.3µM* | i | 1% | -10% | 15µM* | -27%
Cc1oc(-c2ccc(Cl)cc2)nc1CN1CCCC(C(=O)NC2CC2)C1 (configuration not stated) | 16µM* | i | -2% | -7% | 10µM* | -11%
COc1ccc(S(=O)(=O)NCC(c2ccco2)S(=O)(=O)c2ccc(C)cc2)cc1C (configuration not stated) | u | x | 10µM* | x | u | -5%
CCN(CCO)CC1CCCC2CCCCC21 (configuration not stated) | 0% | i | x | 4% | -13% | x
CCc1nc2ccc(C(=O)Nc3cccc(OC)c3)cn2c1N(CC)CCOC | 13µM* | i | -15% | -26% | 18µM* | -74%
O=C(NCC(c1ccco1)S(=O)(=O)c1cccs1)c1ccc(Cl)cc1 (configuration not stated) | -26% | x | x | x | u | -3%
SMILES | DT40 TDP1 CPT | S2 tox | TGFb inhibitor | ATXN2 expr inh | DT40 TDP1 no CPT | HepG2 tox
O=C(c1ccc2c(c1)N(Cc1ccccc1)C(=O)c1ccccc1S2(=O)=O)N1CCN(c2ccccn2)CC1 | u | x | x | x | 21µM* | 6%
Cc1noc(C)c1CSc1ccccc1C(=O)N1CCN(c2ccccc2)CC1 | u | i | -3% | -8% | u | -21%
Cc1cc(=O)c(C(=O)NCCc2ccccn2)c2n1-c1ccccc1SC(c1cccs1)C2 (configuration not stated) | -9%[9.04 µM] | i | x | x | -8% | x
N#Cc1ccccc1COc1cccc2c1CCCC2O (configuration not stated) | u | i | -18% | -27% | 15µM* | -19%
COc1ccccc1/C=C(\NC(=O)c1cccc(C)c1)C(=O)Nc1ccccn1 | 29% | i | 14% | -20% | -14% | 1%
CCOC(=O)c1nc(Nc2ccc(OC)cc2)c2ccccc2n1 | u | i | 11% | -7% | 21µM* | -2%
Cn1c2c(c(=O)n(C)c1=O)C(c1ccc(Br)cc1)C(C#N)=C(N)N2 (configuration not stated) | u | i | 3% | x | 23µM* | -7%
Cc1ccc(S(=O)(=O)N(CC(=O)N2CCN(c3ccc(F)cc3)CC2)C2CCCCC2)cc1 | u | i | -9% | -2% | 21µM* | -12%
CC(=O)n1c(Cl)c(NC(=O)CCl)c2ccccc21 | 10µM* | u | u | u | 12µM* | -45%
COc1ccc(OC)c(C(C[N+](=O)[O-])c2c(C)cc3ccccn23)c1 (configuration not stated) | 2.1µM* | u | -4% | u | 2.9µM* | -21%
CCCCOc1ccc(C(=O)NCC(=O)NC2CCN(Cc3ccccc3)CC2)cc1 | 23µM* | i | -5% | -3% | u | -26%
CN(C)c1ccc(-c2nn3c(-c4cccnc4)nnc3s2)cc1 | 4% | i | 30% | 6% | -16% | 4%
CCOc1ccccc1NC(=O)NCCn1c(=O)oc2ccc(C)cc21 | -27% | i | u | -13% | u | 2%
N#CC1=C(N)SC(N)=C(C#N)C1c1ccc([N+](=O)[O-])cc1 | 15µM* | i | -26% | -17% | u | -11%
O=c1[nH]c(SCc2nc3c(cnn3-c3ccccc3)c(=O)[nH]2)nc2ccccc12 | u | i | 4% | 67% | 21µM* | -13%
CCOC(=O)c1ccc(N2C(=O)c3n[nH]c(C)c3C2c2ccc(OC)cc2OC)cc1 (configuration not stated) | u | i | u | -18% | 23µM* | -55%
COc1ccc(-c2ccc(C(=O)NCc3ccco3)c3occc23)c(C)c1 | u | i | u | -8% | u | -20%
O=C1OCCC1(c1ccccc1)c1ccccc1 | u | i | -14% | 3% | -11% | -10%
